From PubChem BioAssay (NCI) come the findings set out here.

Among the test systems are HCT-15 colon; HT29 colon; SNB-75 CNS; SNB-19 CNS; U251 CNS; PC-3 prostate; SK-MEL-5 melanoma; UACC-62 melanoma; LOX IMVI melanoma; SK-MEL-28 melanoma.
Test in all cases: NCI-60 one-dose screen, 48 h (100 = growth as untreated, 0 = no growth, -100 = all killed)
What all share (details): 10 µM unless noted

The structures appear in SMILES notation. About 83,000 compounds went through this panel and 20% of them were active in at least one assay; those are over-represented in the sample as a whole.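 Treatment: one concentration, 48 hours, 96-well format. Scoring: percent growth, with anything below 10 considered active.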 Unmarked numbers belong to inactive results. The source made the active and inactive calls.

On to `Clc1ccc2nn3c4ccccc4c(OCCN4CCOCC4)nc3c2c1`, for which the growth with HCT-15 colon was 89.8%; in the experiment on HT29 colon, 95.5%; with SNB-75 CNS, 76.8%; with SNB-19 CNS it was 81.1%; in the experiment on U251 CNS, 84.5%; with PC-3 prostate, 92.8%. Also, the growth with SK-MEL-5 melanoma was 83.7%; in the experiment on UACC-62 melanoma, 67.6%; with LOX IMVI melanoma it was 84.2%; in the experiment on SK-MEL-28 melanoma, 110%.

With `COc1cc(-c2ccc(-c3ccc(C(=N)N)cc3)s2)cc(OC)c1OC`, the growth in the experiment on HCT-15 colon is 58.9%; in the experiment with HT29 colon, 8.4% (active); in the experiment with SNB-75 CNS, 64.8%; in the experiment on SNB-19 CNS it was 69.1%; in the experiment with U251 CNS, 26.2%; in the experiment with PC-3 prostate it was 53.4%. The growth was 55.3% in the experiment on SK-MEL-5 melanoma, 54.7% in the experiment with UACC-62 melanoma, 27.2% in the experiment with LOX IMVI melanoma and 77.3% in the experiment on SK-MEL-28 melanoma.

As to `N#Cc1c(-c2ccc(Cl)cc2)nc(NN=Cc2ccc[nH]2)nc1N1CCOCC1`, the growth is 78.9% in the experiment on HCT-15 colon; 66.2% in the experiment with HT29 colon; -13.5% (active) with SNB-75 CNS; 74.2% in the experiment with SNB-19 CNS; 56.4% in the experiment on U251 CNS; 46.6% in the experiment with PC-3 prostate. The growth in the experiment on SK-MEL-5 melanoma is 85.2%; with UACC-62 melanoma, 88%; in the experiment with LOX IMVI melanoma it was 87.8%; with SK-MEL-28 melanoma, 90.8%.

Consider `N#CSc1c[nH]c2ccc(/C=C/C(=O)/C=C(O)/C=C/c3ccc4[nH]cc(SC#N)c4c3)cc12`, for which the growth in the experiment with HCT-15 colon is -31% (active); in the experiment on HT29 colon, -10.1% (active); in the experiment with SNB-75 CNS, 51.9%; in the experiment on SNB-19 CNS it was 46.2%; with U251 CNS, 7.38% (active); in the experiment with PC-3 prostate, 12%. The growth was 41.2% in the experiment on SK-MEL-5 melanoma, 26.3% in the experiment on UACC-62 melanoma, -75.8% (active) with LOX IMVI melanoma and 31.8% in the experiment with SK-MEL-28 melanoma.

In the case of `CCN(CC)C(=O)CC1=C(C)/C(=C/c2[nH]c(-c3ccc[nH]3)cc2OC)N=C1C`, the growth in the experiment with HCT-15 colon was 1.25% (active); in the experiment on HT29 colon, 12.4%; with SNB-75 CNS it was 14.2%; in the experiment with SNB-19 CNS, 42.4%; in the experiment on U251 CNS it was 23.9%; with PC-3 prostate it was 3.87% (active). Further, the growth in the experiment on SK-MEL-5 melanoma was -59.3% (active); in the experiment with UACC-62 melanoma, -51.8% (active); in the experiment on LOX IMVI melanoma, -58.8% (active); in the experiment on SK-MEL-28 melanoma, 25.6%.

Turning to `COc1cc2c(c(OC)c1OC)C(=O)CC(c1cccc(C(=O)Nc3ccccc3Br)c1)O2` (stereo not given), the growth in the experiment on HCT-15 colon is 88.1%; in the experiment with HT29 colon, 84%; in the experiment on SNB-75 CNS, 76.2%; in the experiment with SNB-19 CNS, 88.4%; in the experiment on U251 CNS it was 94.8%; in the experiment on PC-3 prostate, 68.4%. The growth is 80.2% with SK-MEL-5 melanoma, 80.8% in the experiment on UACC-62 melanoma, 84.2% in the experiment with LOX IMVI melanoma and 104% in the experiment on SK-MEL-28 melanoma.

For the compound `CCOC(=O)NCCCC(=O)NCCc1ccccc1`, the growth was 118% in the experiment with HCT-15 colon; 110% in the experiment with HT29 colon; 109% in the experiment on SNB-75 CNS; 108% in the experiment with SNB-19 CNS; 99.6% in the experiment with U251 CNS; 99.5% in the experiment on PC-3 prostate. The growth in the experiment with SK-MEL-5 melanoma was 99.8%; in the experiment with UACC-62 melanoma it was 107%; in the experiment with LOX IMVI melanoma, 94.2%; in the experiment on SK-MEL-28 melanoma it was 114%.

`C=C[C@@]1(C)CC(=O)[C@@H](C(C)(C)c2cn(C)c3ccc(Br)cc23)C[C@@H]1O[Si](C)(C)C(C)(C)C`: the growth in the experiment with HCT-15 colon was 102%; in the experiment on HT29 colon it was 103%; with SNB-75 CNS it was 102%; with SNB-19 CNS, 98.9%; with U251 CNS it was 97.4%; with PC-3 prostate it was 84.1%. Also, the growth with SK-MEL-5 melanoma is 104%; with UACC-62 melanoma, 93.7%; in the experiment with LOX IMVI melanoma it was 90.4%; in the experiment on SK-MEL-28 melanoma it was 100%.

On to `C=CCN=c1sc(-c2ccc3ccccc3c2)cn1NC(=O)c1cc2ccc1CCc1ccc(cc1)CC2`, for which the growth was 49.5% in the experiment with HCT-15 colon; 30.1% in the experiment with HT29 colon; 53.3% with SNB-75 CNS; 66.8% in the experiment on SNB-19 CNS; 53.9% with U251 CNS; 37.8% in the experiment on PC-3 prostate. Also, the growth is -10.1% (active) in the experiment with SK-MEL-5 melanoma, 52.7% with UACC-62 melanoma, 59.9% in the experiment on LOX IMVI melanoma and 72.2% in the experiment with SK-MEL-28 melanoma.

With `COc1ccc2[nH]cc(-c3nonc3-c3c[nH]c4ccc(Br)cc34)c2c1`, the growth with HCT-15 colon was 19.9%; in the experiment on HT29 colon it was 5.38% (active); in the experiment with SNB-75 CNS, 58.6%; in the experiment with SNB-19 CNS, 62.9%; in the experiment with U251 CNS, 42.2%; in the experiment on PC-3 prostate, 39.8%. Also, the growth with SK-MEL-5 melanoma is 78.1%; in the experiment with UACC-62 melanoma, 56%; with LOX IMVI melanoma, -33.4% (active); with SK-MEL-28 melanoma it was 84.1%.

As for `COC12C=C/C(=C(/C(=O)OCCSc3ccnn3C)C(=O)CCCCCCCCC3(OC)C=C/C(=C(/C(=O)OCCSc4ccnn4C)C(=O)CCCCCCCC1)O3)O2`, the growth is -19.5% (active) in the experiment on HCT-15 colon; 11.9% with HT29 colon; 56.8% with SNB-75 CNS; 32.9% in the experiment on SNB-19 CNS; -3.32% (active) in the experiment on U251 CNS; 15.8% in the experiment with PC-3 prostate. For the same compound, the growth is -70% (active) with SK-MEL-5 melanoma, -56.3% (active) with UACC-62 melanoma, -68.6% (active) in the experiment on LOX IMVI melanoma and -9.65% (active) in the experiment on SK-MEL-28 melanoma.

Turning to `O=CN1N=C(c2cccc(Nc3ccnc4cc(Cl)ccc34)c2)CC1c1ccc(Cl)cc1` (stereo not given), the growth with HCT-15 colon was 29.5%; in the experiment with HT29 colon, -24.8% (active); with SNB-75 CNS, -17.4% (active); in the experiment with SNB-19 CNS, 49%; in the experiment with U251 CNS, 18.9%; in the experiment with PC-3 prostate, 23.1%. Besides, the growth with SK-MEL-5 melanoma is 12.7%; in the experiment with UACC-62 melanoma, 32.4%; in the experiment with LOX IMVI melanoma, 24.2%; in the experiment on SK-MEL-28 melanoma, 52.7%.

As for `COc1ccc(-c2cc(C(=O)N3N=C(c4ccc(N)cc4)CC3c3ccc(Cl)cc3)c3cc(OC)ccc3n2)cc1` (stereo not given), the growth with HCT-15 colon was 22.4%; with HT29 colon, 45.1%; with SNB-75 CNS, 87.3%; in the experiment with SNB-19 CNS it was 92.6%; in the experiment on U251 CNS, 74.9%; in the experiment on PC-3 prostate it was 22.9%. Besides, the growth in the experiment on SK-MEL-5 melanoma is 88%; in the experiment on UACC-62 melanoma, 49%; in the experiment with LOX IMVI melanoma, 39%; in the experiment on SK-MEL-28 melanoma, 48%.

In the case of `c1ccc(-c2ccc3c(c2)C2(CCNCC2)CN3)cc1`, the growth with HCT-15 colon was 99.6%; in the experiment on HT29 colon it was 96.5%; in the experiment on SNB-75 CNS, 73.8%; with SNB-19 CNS it was 101%; in the experiment on U251 CNS, 102%; with PC-3 prostate, 86.9%. In addition, the growth is 99.1% in the experiment on SK-MEL-5 melanoma, 84.6% in the experiment on UACC-62 melanoma, 89.9% in the experiment on LOX IMVI melanoma and 110% in the experiment on SK-MEL-28 melanoma.
